# PolyA inhibitor: polyadenylation inhibitors in yeast reporter cells, primary screen, luminescence, S. cerevisiae | S. cerevisiae SKY197-pL101 polyadenylation reporter, beta-gal luminescence; efflux-impaired pdr1/pdr3 knockout yeast; score 100 = 6 SD above DMSO | activity score, % at 12 µM | hit rate 0.02% among 300,000;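 active = lowest replicate activity score at least 50, where 100 means six control SD above control mean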;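 also: yeast exposed to compound for 9 h at 30 °C; higher score means more reporter readthrough which indicates perturbed polyadenylation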
# EBNA-1 inhibitor: EBNA-1 DNA-binding inhibitors, primary screen, biochemical, fluorescence polarization; inhibition, % at 14.8 µM; hit rate 0.34% among 300,000; in the data active = inhibition above about 28%
# dFosB activator: activators of delta FosB homodimer, primary screen, biochemical, fluorescence polarization, TAMRA-CDK5 oligo, single point; purified delta FosB; percent of positive-control signal above neutral wells; activation, % at 25 µM; hit rate 0.99% among 340,000;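 active = mean activation above about 17%, with every replicate also reaching it, limit read from the data, passing the limit was not always enough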
# Target sequence (P13346 whole entry, looked up): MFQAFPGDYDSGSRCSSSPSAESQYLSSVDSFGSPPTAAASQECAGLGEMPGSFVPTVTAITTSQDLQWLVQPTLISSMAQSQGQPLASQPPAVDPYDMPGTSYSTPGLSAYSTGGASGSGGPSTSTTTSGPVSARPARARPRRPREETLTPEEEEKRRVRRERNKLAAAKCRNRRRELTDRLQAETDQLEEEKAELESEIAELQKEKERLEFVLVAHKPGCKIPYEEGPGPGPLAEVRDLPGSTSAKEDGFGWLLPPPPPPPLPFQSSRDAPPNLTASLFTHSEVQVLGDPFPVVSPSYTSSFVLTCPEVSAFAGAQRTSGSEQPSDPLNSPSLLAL
# NALP3 yeast inh: NALP3 inflammasome inhibitors in reconstituted yeast, primary screen, luminescence, uHTS; Yeast reconstituted NLRP3/ASC/caspase-1, beta-gal luminescence, 24 h; inhibition, % at 10 µM; hit rate 0.39% among 330,000;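 active = inhibition of 50% or more; inactive = inhibition below 50%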;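 also: plate controls were induced DMSO wells for no effect and uninduced yeast grown without galactose for full effect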
# ZTA counter: blocks Epstein-Barr virus ZTA, an EBNA-1 counter-screen | P03206 | ZTA-DNA binding, fluorescence polarization | inhibition, % at 11 µM | hit rate 0.15% among 320,000 | AID 2234; in the data active = inhibition above about 33%
# Target sequence (P03206 whole entry, looked up): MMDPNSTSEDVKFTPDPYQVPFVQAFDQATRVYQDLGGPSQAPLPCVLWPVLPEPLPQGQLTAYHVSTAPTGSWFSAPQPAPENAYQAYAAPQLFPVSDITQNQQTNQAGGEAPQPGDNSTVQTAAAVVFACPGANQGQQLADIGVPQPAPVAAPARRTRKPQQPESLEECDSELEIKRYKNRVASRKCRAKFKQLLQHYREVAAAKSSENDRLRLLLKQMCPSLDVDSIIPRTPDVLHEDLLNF
# NALP1 yeast inh: NALP1 inflammasome inhibitors in reconstituted yeast, colorimetric, S. cerevisiae, triplicate retest | S. cerevisiae NALP1/ASC/caspase-1 growth, X-gal OD620, 72 h | inhibition, % at 10 µM | hit rate 0.61% among 280,000; in the data active = inhibition mostly above about 24%, no sharp cut-off; inactive = mostly below about 32%
# * marks the source's active call; other numbers are inactive results; ? = inconclusive; · = no result shown. Most compounds without a hit are left out; they make up all but 2.2% or so of the library.
SMILES,PolyA inhibitor,EBNA-1 inhibitor,dFosB activator,NALP3 yeast inh,ZTA counter,NALP1 yeast inh
O=C(c1cccc(Cl)c1)N1CCN(c2ncnc3c2cnn3-c2ccccc2)CC1,-14.3,-9.3,0.2,13.4,1.8,24.8*
COc1ccc(N(C(=O)c2snc(C(N)=O)c2N)C(C(=O)NCc2ccccc2)c2ccc(F)cc2)c(OC)c1 (centres undefined),-14.3,7.3,24.8*,10.2,19.1,12.8
CCc1cccc(NC(=O)C2CCCN2S(=O)(=O)c2ccccc2C(F)(F)F)c1 (centres undefined),·,·,-7.0,13.2,·,·
O=C(Nc1ccccc1Cl)c1sccc1-c1ccccc1,-4.3,5.5,-4.5,22.3,13.2,20.4
Cc1ccc(CNC(=O)C2CCC(=O)N(C3CCCC3)C2)c(F)c1F (centres undefined),-17.4,4.1,-3.5,5.7,10.1,20.4
c1cncc(Nc2c3ccccc3nc3ccccc23)c1,-10.4,2.2,30.1*,11.8,-0.3,14.4
N#CCCn1c(SCC(=O)c2c[nH]c3ccccc23)nc2ccccc21,1.2,-7.2,-7.9,2.7,-5.1,19.1
COc1ccc(/C=C2/SC(=O)N(CC(O)Cn3c4ccccc4c4ccccc43)C2=O)cc1 (centres undefined),-25.9,-6.4,?,19.1,12.6,3.5
Cc1ccc(/C=C/C(=O)NC(=S)Nc2ccccc2C(=O)NC2CCCCC2)cc1,14.4,0.6,-9.9,-3.7,2.9,10.1
Nc1ccc(O)c2c1C(=O)c1ccccc1C2=O,0.5,13.0,-109.5,9.6,36.8*,-16.1
O=C(CCNC(=O)c1ccco1)NCCc1ccc(Cl)cc1,8.7,·,-3.9,20.1,·,38.1*
COc1ccc(CNC(=O)C2CCCN(Cc3nc(-c4cccc(C)c4)oc3C)C2)cc1 (centres undefined),23.7,-8.3,-8.8,15.8,-2.3,28.3*
CN(C)Cc1c(O)ccc2c1O/C(=C\C=C\c1ccccc1)C2=O,-0.2,-4.0,-14.2,8.5,2.4,44.1*
Cc1ccc(CNC(=O)C(=O)NCC2OCCN2C(=O)c2ccc3c(c2)OCO3)cc1 (centres undefined),15.1,-8.9,16.9*,0.4,1.8,-5.1
Cc1ccc(-c2nc(NCCCO)c3ccccc3n2)cc1,-9.0,-0.8,-27.1,19.2,0.7,·
C[C@]12c3[nH]c4cc(-c5ccco5)ccc4c3CCN1C(=O)[C@@H](CC(=O)NCc1ccco1)C[C@@H]2C(=O)N1CCOCC1,·,·,-15.9,·,·,·
NS(=O)(=O)c1cccc(NC(=O)c2cc3ccccc3o2)c1,8.7,8.2,-7.6,9.7,6.1,4.2
CNC(=O)Nc1ccc2snnc2c1,-2.1,-1.2,-2.8,19.8,4.7,34.0*
Cc1cccc(NS(=O)(=O)c2ccc(C(=O)N3CC(C)OC(C)C3)cc2)c1C (centres undefined),0.1,6.0,-4.1,6.6,11.2,·
CCOC(=O)c1ccc(NC(=O)CC2Sc3ncnn3C2=O)cc1 (centres undefined),-22.9,1.9,3.9,34.4,-2.1,93.3*
O=C(N/N=C/c1cccnc1)c1ccc(CN2c3cccc4cccc(c34)S2(=O)=O)cc1,-17.4,-8.5,-2.7,5.8,-7.1,-15.6
Cn1c(C(=O)N2CCCC(C(=O)O)C2)cc2sccc21 (centres undefined),-5.5,-12.2,0.3,1.8,6.0,10.7
CCOC(=O)c1cc(-c2cccc([N+](=O)[O-])c2)n[nH]1,-16.0,-3.7,2.8,22.8,4.7,30.0*
COc1ccc(S(=O)(=O)N(C)C[C@H]2Oc3c(NC(=O)c4ccncc4)cccc3C(=O)N([C@H](C)CO)C[C@@H]2C)cc1,·,·,-3.6,7.9,·,·
O=C(NCCCN1CCCC1=O)C1CCC(CNS(=O)(=O)c2ccc(Cl)cc2)CC1 (centres undefined),4.5,-26.1,-3.2,20.9,10.8,0.2
SMILES,PolyA inhibitor,EBNA-1 inhibitor,dFosB activator,NALP3 yeast inh,ZTA counter,NALP1 yeast inh
Nc1nc(NCCCN2CCOCC2)nc(Nc2ccc(F)cc2)c1[N+](=O)[O-],-9.7,-3.5,30.8*,4.8,-8.5,28.2
O=C(NC(=S)Nc1cccc([N+](=O)[O-])c1)c1ccco1,1.2,-3.6,2.8,16.6,10.1,3.1
O=C(Nc1cnccn1)Nc1ccccc1Cl,-16.9,4.6,14.5,14.8,0.1,15.2
O=C(NC1CC1)c1cc2cc(Br)ccc2s1,-11.2,-4.8,-2.1,21.0,-0.8,29.9*
Clc1ccc(OCCCNCc2ccccc2)c2ccccc12,-9.6,1.4,-34.0,32.0,11.6,50.1*
N#CC1(NC(=O)CN2C(=O)NC3(CCCCCC3)C2=O)CCCCC1,·,·,-0.4,3.0,7.0,·
Cc1cccc(/C(N)=N/OC(=O)C23CC4CC(CC(C4)C2)C3)c1,-4.6,10.1,1.8,9.4,-24.2,59.4*
O=C(CN1CCN(c2ccccc2)CC1)c1ccc2cc[nH]c2c1,-6.3,-0.1,-5.4,20.7,-5.9,37.7*
O=C(Cn1c(=O)n(Cc2ccccc2)c(=O)c2ccccc21)NCc1ccco1,19.6,-1.1,6.9,14.0,-5.3,0.4
COc1ccccc1N(C(=O)Cn1nnc(-c2ccc(C)o2)n1)C(C(=O)NC1CCCC1)c1ccncc1 (centres undefined),4.2,3.7,-10.6,9.8,5.6,21.7
CC1CC(C)CN(C(=O)COC(=O)c2ccc(S(=O)(=O)N(C)c3ccccc3)cc2)C1 (centres undefined),·,·,-20.7,34.2,·,·
COCC(C)N1CCC(n2nccc2NC(=O)CCCc2ccccc2)CC1 (centres undefined),17.8,1.6,3.0,8.2,8.0,13.6
N#C/C(C(N)=O)=C1/SC=C(c2ccccc2)N1c1ccccc1,0.4,8.1,·,10.6,-6.6,36.6*
Cc1cccc(N(C(=O)CNC(=O)c2cccs2)C(C(=O)NC2CCCC2)c2ccncc2)c1 (centres undefined),10.9,-1.2,-1.4,19.7,0.8,-7.3
COc1cc2[nH]c(=O)n(CCC(=O)N3CCC(N4CCCCC4)CC3)c(=O)c2cc1OC,-8.6,7.8,4.9,-3.3,5.7,-1.1
CCOC(=O)N1CCN(C(=O)COC(=O)C2CCN(S(=O)(=O)c3c(Cl)cccc3Cl)CC2)CC1,28.2,3.6,-6.4,6.8,9.6,·
CN(C)c1ccc(N=Nc2ccc(S(N)(=O)=O)cc2)cc1,3.6,0.0,14.3,33.1,5.4,25.1
COc1ccc2c(c1OC)C(=O)OC2C1c2c(cc3c(c2OC)OCO3)CCN1C (centres undefined),-13.2,0.8,0.1,1.4,-6.5,27.0
Cc1ccc(NC(=O)Nc2cccc([N+](=O)[O-])c2)cc1F,-4.4,1.6,4.6,26.6,5.7,30.2
COc1ccccc1CN1C(=O)[C@@H]2C(CCC(N)=O)NC3(C(=O)Nc4c3ccc(Cl)c4C)[C@@H]2C1=O (some centres undefined),-21.7,-1.7,-9.6,10.4,-10.8,-10.5
c1ccc(-c2nnc(OCCN3CCOCC3)c3ccccc23)cc1,-6.9,-1.1,-6.0,2.3,-7.0,42.3*
Cc1ccccc1NC(=O)CSc1nc(-c2ccccc2)cc(=O)[nH]1,12.0,-5.7,12.0,1.2,-11.3,23.2
Nc1ccc2c(c1)C(O)c1cccc(C(=O)O)c1-2 (centres undefined),·,·,-0.5,·,·,·
CN(C)CCN(C(=O)/C=C/c1cccs1)c1nc2ccc(F)cc2s1,-3.3,-3.5,-48.6,33.6,-7.8,53.9*

# Bioassay records deposited in PubChem by several laboratories.
